Pf Dd2 growth: inhibitors of Plasmodium falciparum Dd2 growth. P. falciparum Dd2 growth, SYBR Green, 72 h. Potency, µM (top dose mostly 28.9 µM), most hits filed as inhibitors. actives 4.3% (n = 120,000); active means well fitted inhibition curve with a large enough effect; further: nearly all actives have a fitted effect of over 65% in size
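Infected erythrocytes (Dd2, 0.3% parasitemia, 2.5% hematocrit final) are added to compound in RPMI-1640/Albumax II medium, grown 72 h at 37C in low oxygen, then lysed with saponin/Triton-X containing SYBR Green and read by fluorescence.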
Large screens that a line does not name were inactive. The sample as a whole holds a higher share of hits than the screen did.

O=C(Nc1ccccc1)[C@@H]1C[C@@H](c2ccc(F)cc2)N([S+](=O)([O-])c2cccnc2)C1	none
COc1ccc(C(=O)N[C@@H]2CCC[C@@H]2C(=O)N(C)Cc2ccccc2)cc1	none
O=C1CCN(C(=O)CCc2c[nH]c3ccccc23)CCCCCCN1	none
Cc1ccc(-c2nnc3c4ccccc4c(-c4ccccc4)nn23)cc1	none
COc1ccc(CN(C(=O)Nc2ccc(C)c(F)c2)C2CCN(C(C)=O)CC2)cc1	none
Cc1cc(C)cc(Oc2nc3ccccn3c(=O)c2/C=C(\C#N)c2nc3ccccc3s2)c1	none
Cc1ccc(-n2nc(C)c([C@@H]3C=C[C@@H](NCc4ccc(F)cc4)C3)c2C)cc1Cl	Pf Dd2 growth 3.5µM
CC[C@H]1CN(C(=O)NC2CCCCC2)CC[C@H]1CC(=O)Nc1nccs1	none
CN1CCC([C@@H]2CN(S(=O)(=O)c3cccc(C#N)c3)C[C@H]2C(N)=O)CC1	none
CC(C)C(=O)N1Cc2ccccc2CC2(CCCN2C)C1 (stereo unspecified)	Pf Dd2 growth 10µM
COC(=O)N1CC2(Cc3ccccc3N(C(C)=O)C2)C1	none
O=C(c1ccc2ccccc2n1)N1CCN(C(=O)c2nnn3c2COC(c2ccccc2)C3)CC1 (stereo unspecified)	Pf Dd2 growth 6.31µM
CO[C@@H]1C[C@H]2C(=O)Nc3ccc(-c4ccccc4F)cc3C(=O)N2C1	none
O=C1CC(c2ccccc2)N(C(=O)CNC(=O)c2ccccn2)CCCCCCN1 (stereo unspecified)	none
Cc1cc(F)ccc1OC1CN(CC2CCCCC2)C1	Pf Dd2 growth 8.9µM
O=C([C@@H]1C[C@H](F)CN1C(=O)c1ccsc1)N1CCOCC1	none
COc1ccc(Nc2ncc(-c3cccnc3)c3c2OCC3)cc1	none
COc1ccc(NC(=O)N2CCC(Oc3ncccc3C(=O)N(C)C)C2)c(OC)c1 (stereo unspecified)	none
COCCn1nnnc1C1CC2(CCOCC2)C(=O)N1Cc1cc(F)cc(F)c1 (stereo unspecified)	none
COCc1cc(C[C@@H]2CC[C@H](O)[C@@H](CN(C(=O)Nc3ccc(OC)cc3)C(=O)Nc3ccc(OC)cc3)O2)no1	none
CCOc1ccc(C(=O)NC2CCN(c3cc(-c4ccc(OC)cc4)[nH]n3)C2)cc1 (stereo unspecified)	none
COc1ccc(C(C)NC(=O)c2noc(-c3ccc4c(c3)OCO4)n2)cc1 (stereo unspecified)	none
CCOC(=O)CNC(c1ccccc1)c1cc(Br)ccc1NC(=O)c1ccc(Cl)cc1 (stereo unspecified)	Pf Dd2 growth 4µM
O=C(NCc1cccc(Cl)c1)c1cc2c(s1)CCN(C(=O)c1ccccc1)C2	Pf Dd2 growth 10µM
O=C(CCC[C@@H]1[C@H]2CCCN3CCC[C@@H](CN1C(=O)c1ccccc1)[C@@H]23)NCCN1CCCCC1	none
O=C(NCc1ccc(C(F)(F)F)cc1)C1CN(c2cccc(Cl)c2)C(=O)N1 (stereo unspecified)	none
O=C(c1ccc(Cl)cc1)N1CCC(N(C(=O)C2CC2)C2CCOCC2)CC1	none
COCCNc1nc(-c2c(C)noc2C)cc2cc(C(C)C)oc12	none
COc1ccc(CN2C(=O)[C@@H]3C[C@@H](CN3C)Oc3ccccc32)cc1	none
COc1ccc(C(=O)NC2CCN(c3cc(-c4cccs4)[nH]n3)CC2)cc1	none
COc1cccc(CC(=O)N2CC(Oc3ccc(-c4nc(-c5ccccc5)no4)cc3)C2)c1	none
CN(Cc1ccc(-c2ccccc2)cc1)C(=O)C(C)(C)C	none
COc1nccnc1NC1CCN(C(=O)NC2CCCCC2)CC1	none
Cc1ccc(CN2C(=O)C3(CCOCC3)CC2c2nnnn2C(C)(C)C)cc1 (stereo unspecified)	none
O=C(c1c(OCC2CC2)cc(=O)n2c1CCOCC2)N1CCN(c2ncccn2)CC1	none
O=C(NCc1cnccn1)C1CCCN(c2cnn(Cc3ccccc3)c(=O)c2)C1 (stereo unspecified)	none
COCCCNC(=O)c1ccc2c(c1)n(Cc1cccc(F)c1)c(=O)c1ccnn12	none
COc1ccccc1C(=O)N1CCCCCC1c1nnc(-c2ccccc2)o1 (stereo unspecified)	none
C=CCOC(=O)C1=C(C)N=C2SC=C(CC(=O)NCc3ccc(F)cc3)N2C1c1ccccc1C (stereo unspecified)	Pf Dd2 growth 3.2µM
CC1=C(C(=O)OC(C)C)C(c2ccccc2F)N2C(CC(=O)N3CCOCC3)=CSC2=N1 (stereo unspecified)	none
CCn1nc(C)c(-c2cc(C(=O)NCC34CCC=C3N(C)C(=O)CC4)no2)c1C (stereo unspecified)	none
COc1ccc(NC(=O)c2sc3nc(-c4ccc(OC)cc4)cc(C(F)(F)F)c3c2N)cc1	none
O=C(Nc1cccc(C(F)(F)F)c1)N[C@H]1CO[C@H]2[C@@H]1OC[C@@H]2n1nnnc1-c1ccc2c(c1)OCO2	none
CCN(C(=O)Cn1cnc2onc(-c3ccc(F)cc3)c2c1=O)c1cc(C)ccc1C	Pf Dd2 growth 10µM
Cn1ncc2c(C(=O)NCCc3ccc(Cl)cc3)cc(C(C)(C)C)nc21	none
O=C1CC(c2ccccc2)N(C(=O)C2CCCC2)CCCCCCN1 (stereo unspecified)	none
CCC(=O)N(C1CCOCC1)C1CCN(Cc2ccc(C)cc2C)CC1	none
O=C1NCCCCCN(C(=O)Cc2cccc(F)c2)[C@H]2CCC[C@@H]12	none
Cc1cc(Cl)cc(Cl)c1CNCC1(O)CCCNC1 (stereo unspecified)	Pf Dd2 growth 7.9µM
CN1CCN(C[C@@H]2CN(C(=O)CCc3cn[nH]c3)C[C@@H]2CO)CC1	none
COCCC(=O)N1CCC(n2c(C)cnc2C2CC2)CC1	none
COCCN1C(=O)c2ccccc2C(C(=O)Nc2ccc(OC)c(Cl)c2)C12CCCC2 (stereo unspecified)	none
Cc1ccc(C(=O)N2CCn3c(nn(-c4ccc(F)cc4F)c3=O)C2)cc1	none
CC(C)CN(CC(C)C)c1nnc(NC(=O)Nc2cccc(C(F)(F)F)c2)s1	Pf Dd2 growth 11µM
Cn1cc(-c2ccc(F)c(Cl)c2)c2nc(CO)cn2c1=O	none
Cc1ccc(C)c(S(=O)(=O)N(C)CC2CCOCC2)c1	none
O=C(NC1CCCN(c2cc(-c3ccccc3)[nH]n2)C1)c1cccc(Br)c1 (stereo unspecified)	none
COc1cccc(NC(=O)CCC2CCN(Cc3noc(C4CC4)n3)CC2)c1	none
CN1CCC2(Cc3ccccc3CN(C(=O)CCC(=O)O)C2)C1 (stereo unspecified)	none
COc1ccc(-c2cc(C[C@H]3CNCC[C@H]3CC(=O)NC(C)C)no2)cc1	none
CCOC(=O)c1cnc2ccc(OC)cc2c1NCCc1ccc(OC)c(OC)c1	Pf Dd2 growth 1µM
O=C(c1cccc(Cl)c1)N1CC(CNc2cccnc2)C2(C1)CN(c1ccccc1)C2 (stereo unspecified)	Pf Dd2 growth 12.6µM
CS(=O)(=O)N1CCCC(C(=O)NCCCN2CCCc3ccccc32)CCNC(=O)CC1 (stereo unspecified)	none
O=S(=O)(N[C@H]1[C@H](O)[C@H](O)C[C@@H]1c1ccccc1)c1ccccc1	none
Cc1ccc2occ(CC(=O)N(Cc3ccc(N(C)C)cc3)C3CCS(=O)(=O)C3)c2c1 (stereo unspecified)	none
COc1ccc(-c2ccc3ncc(Nc4cccnc4OC)n3n2)cc1OC	none
CC(C)(C)C(Cn1ccnc1)NC(=O)c1cc(COc2ccc3c(c2)CCCC3)on1 (stereo unspecified)	Pf Dd2 growth 8.9µM
Cc1ccc(Cn2c(C(=O)Nc3cccc(Cl)c3)cc3sccc32)cc1	none
Cc1cnc(C2CC2)n1CCN	none
Cc1cc(CN2C[C@@H](CO)[C@H](NC(=O)c3ccccc3)C2)n(C)n1	none
Cc1ccsc1CN1CCCCCCNC(=O)CC1c1ccccc1 (stereo unspecified)	Pf Dd2 growth 12.6µM

Compound activity (PubChem)
